Test results published in PubChem BioAssay (Tox21).
Records with an inconclusive call do not appear. Calls of active or inactive are those of the source. Unless noted, calls come from the whole dose curve; as a rule, active = well fitted curve in the direction sought with a large enough effect in the repeat runs; inconclusive = weak or mixed curves; inactive = no such curve, though single readings can be large; an effect the other way counts as inactive or inconclusive.

Tests used:
[1] = qHTS assay to identify small molecule agonists of the RXR signaling pathway - cell viability counter screen (AID 1159529); note: nearly all actives have a fitted effect of over 50% in size; note: potency is the fitted concentration of half-maximal effect
Method in brief: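 Viability read-out for the RXR-alpha agonist qHTS: luminescent CellTiter-Glo signal after 30 min at RT. HEK 293T bla reporter cells, 2% charcoal-stripped FBS, 16 hr compound incubation; tetraoctyl ammonium bromide as cytotoxic control.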

[2] = qHTS assay to identify small molecule antagonists of the retinoid acid receptor (RAR) signaling pathway - cell viability counter screen (AID 1159551); note: nearly all actives have a fitted effect of over 35% in size
Method in brief: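 ATP-based viability, C3RL4 cells, 6 h at 37 C with 1 uM final retinol co-added after compound; luminescence read 30 min post CellTiter-Glo, RT.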

[3] = qHTS assay to identify small molecule antagonists of the estrogen related receptor (ERR) signaling pathway from Tox21 library - cell viability counter screen (AID 1224834); note: nearly all actives have a fitted effect of over 30% in size; note: potency is the fitted concentration of half-maximal effect
Method in brief: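 Compounds in DMSO were pinned onto ERR cells that had been incubated for 6 h, and the plates were held at 37 C for 17.5 h. CellTiter-Fluor reagent was then added and fluorescence was measured after 30 min.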

[4] = biological target: Luciferin 4-monooxygenase (Photinus pyralis) (UniProt P08659); experiment: qHTS assay to identify small molecule inhibitors of firefly luciferase (AID 1224835); note: series mostly up to about 120 µM; nearly all actives have a fitted effect of over 25% in size
Method in brief: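 Quantitative HTS format; KM concentrations of both substrates. Purified P. pyralis FLuc activity quantified from luminescence images.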

[5] = qHTS assay to identify small molecule agonists of the constitutive androstane receptor (CAR) signaling pathway - cell viability counter screen (AID 1224836); note: series mostly up to about 92 µM; nearly all actives have a fitted effect of over 45% in size
Method in brief: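 Multiplexed viability check: HepG2-CYP2B6-hCAR cells, 15-point compound dosing, 0.75 uM PK11195 final, 23 h at 37 C, CellTiter-Fluor fluorescence.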

[6] = qHTS assay to identify small molecule antagonists of the constitutive androstane receptor (CAR) signaling pathway - cell viability counter screen (AID 1224837); note: series mostly up to about 92 µM; nearly all actives have a fitted effect of over 45% in size
Method in brief: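 Cells are seeded, rested 4 hr at 37 C/5% CO2, dosed with compound (15-point series) and 50 nM CITCO, incubated a further 23 hr, and then CellTiter-Fluor reagent is added before fluorescence is read. The line is HepG2 with stable hCAR and CYP2B6-2.2kb.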

[7] = biological target: Nuclear receptor subfamily 1 group I member 3 (Homo sapiens) (UniProt Q14994); experiment: qHTS assay to identify small molecule antagonists of the constitutive androstane receptor (CAR) signaling pathway (AID 1224838);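 note: HepG2 cells stably expressing hCAR with CYP2B6 luciferase reporter stimulated by CITCO; nearly all actives have a fitted effect of over 40% in size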
Method in brief: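 Luminescence from a CYP2B6-2.2kb promoter reporter in hCAR-expressing HepG2 cells reflects CAR signaling. Cells received compounds at 15 concentrations and 50 nM CITCO (final), then incubated 24 h at 37 C/5% CO2.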

[8] = biological target: Nuclear receptor subfamily 1 group I member 3 (Homo sapiens) (UniProt Q14994); experiment: qHTS assay to identify small molecule agonists of the constitutive androstane receptor (CAR) signaling pathway (AID 1224839);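 note: HepG2 cells stably carrying human CAR and a CYP2B6 luciferase reporter; series mostly up to about 92 µM; nearly all actives have a fitted effect of over 15% in size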
Method in brief: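 Using human hepatoma HepG2 cells engineered with hCAR and a CYP2B6-2.2kb reporter, 15-concentration compound series were incubated 24 h alongside PK11195 at 0.75 uM final, with luminescence quantified afterwards.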

[9] = qHTS assay to identify small molecule antagonists of the estrogen related receptor signaling pathway with the pleiotropic PPARgamma coactivator (PGC) from Tox21 10K library - cell viability counter screen (AID 1224840; active = well fitted cell-killing curve with a large enough effect in the repeat runs, not every such curve was filed as active; note: nearly all actives have a fitted effect of over 40% in size)
Method in brief: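 Cell viability is measured by CellTiter-Fluor fluorescence in PGC/ERR cells that receive compounds after a 6-hour attachment period and are then incubated 17.5 hours at 37 C.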

[10] = qHTS assay to identify small molecule antagonists of the estrogen related receptor signaling pathway with the pleiotropic PPARgamma coactivator (PGC) from Tox21 10K library (AID 1224841; call rule not given here; note: series mostly up to about 92 µM; actives are mostly falling curves and most rising ones were filed inactive; nearly all actives have a fitted effect of over 50% in size)
Method in brief: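 Cells stably carrying the PGC/ERR reporter, seeded at 2,000 per well, received pin-transferred compounds 6 h post-plating. Exposure lasted 18 h at 37 C. Signal: One-Glo luminescence.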

[11] = qHTS assay to identify small molecule agonists of the estrogen related receptor signaling pathway with the pleiotropic PPARgamma coactivator (PGC) from Tox21 10K library (AID 1224842); note: nearly all actives have a fitted effect of over 15% in size
Method in brief: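 PGC/ERR reporter cells (NTP line) were seeded 2,000 per well, rested 6 h at 37 C/5% CO2, then pin-dosed with compounds in DMSO for 18 h at 37 C; luciferase read by One-Glo luminescence after 30 min at room temperature.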

[12] = biological target: Thyrotropin receptor (Homo sapiens) (UniProt P16473); experiment: qHTS assay to identify small molecule agonists of the thyroid stimulating hormone receptor (TSHR) signaling pathway (AID 1224843; calls by dose curve; note: nearly all actives have a fitted effect of over 45% in size)
Method in brief: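 Using 15 concentrations per compound in triplicate, cAMP production was monitored in TSHR-HEK293 cells after 30 min compound incubation at RT; HTRF reagents followed, with fluorescence intensity recorded after 1 h.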

Measured: Potency

Chain of Thyrotropin receptor (Homo sapiens) (P16473 whole entry, looked up): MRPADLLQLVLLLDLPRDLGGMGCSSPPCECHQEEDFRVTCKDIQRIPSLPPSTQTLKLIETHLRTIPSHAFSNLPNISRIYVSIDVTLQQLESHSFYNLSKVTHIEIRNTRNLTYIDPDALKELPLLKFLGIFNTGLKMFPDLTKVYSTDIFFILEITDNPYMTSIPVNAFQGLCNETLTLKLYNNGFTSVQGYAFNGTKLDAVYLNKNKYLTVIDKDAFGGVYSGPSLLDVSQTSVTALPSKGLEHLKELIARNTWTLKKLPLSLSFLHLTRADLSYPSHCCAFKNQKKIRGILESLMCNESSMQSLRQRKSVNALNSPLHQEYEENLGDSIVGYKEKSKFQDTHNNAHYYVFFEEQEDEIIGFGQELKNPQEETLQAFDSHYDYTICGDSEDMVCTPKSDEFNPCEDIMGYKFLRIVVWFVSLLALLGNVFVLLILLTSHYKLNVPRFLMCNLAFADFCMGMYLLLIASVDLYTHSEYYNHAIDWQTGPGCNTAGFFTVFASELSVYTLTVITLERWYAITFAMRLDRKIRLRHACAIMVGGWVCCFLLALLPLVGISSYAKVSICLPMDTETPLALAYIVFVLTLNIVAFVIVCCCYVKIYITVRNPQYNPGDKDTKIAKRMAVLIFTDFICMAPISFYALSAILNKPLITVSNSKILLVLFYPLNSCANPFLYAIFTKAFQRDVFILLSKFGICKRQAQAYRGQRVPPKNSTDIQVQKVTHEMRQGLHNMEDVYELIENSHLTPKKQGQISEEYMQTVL
Chain of Luciferin 4-monooxygenase (Photinus pyralis) (P08659 whole entry, looked up): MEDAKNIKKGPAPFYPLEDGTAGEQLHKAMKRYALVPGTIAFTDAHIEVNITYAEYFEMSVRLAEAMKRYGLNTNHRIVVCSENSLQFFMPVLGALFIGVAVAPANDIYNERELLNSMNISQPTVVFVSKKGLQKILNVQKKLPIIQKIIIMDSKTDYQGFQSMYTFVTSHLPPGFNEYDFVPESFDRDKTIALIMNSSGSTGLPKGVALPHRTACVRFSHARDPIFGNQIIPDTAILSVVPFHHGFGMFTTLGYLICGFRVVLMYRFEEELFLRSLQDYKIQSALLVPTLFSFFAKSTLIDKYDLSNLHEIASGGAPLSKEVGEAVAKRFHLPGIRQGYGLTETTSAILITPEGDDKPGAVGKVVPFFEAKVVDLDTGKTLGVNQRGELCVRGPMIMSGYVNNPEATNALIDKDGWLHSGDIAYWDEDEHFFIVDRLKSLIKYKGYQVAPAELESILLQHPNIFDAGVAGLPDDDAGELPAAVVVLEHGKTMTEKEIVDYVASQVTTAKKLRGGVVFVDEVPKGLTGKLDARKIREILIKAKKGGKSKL
Chain of Nuclear receptor subfamily 1 group I member 3 (Homo sapiens) (Q14994 whole entry, looked up): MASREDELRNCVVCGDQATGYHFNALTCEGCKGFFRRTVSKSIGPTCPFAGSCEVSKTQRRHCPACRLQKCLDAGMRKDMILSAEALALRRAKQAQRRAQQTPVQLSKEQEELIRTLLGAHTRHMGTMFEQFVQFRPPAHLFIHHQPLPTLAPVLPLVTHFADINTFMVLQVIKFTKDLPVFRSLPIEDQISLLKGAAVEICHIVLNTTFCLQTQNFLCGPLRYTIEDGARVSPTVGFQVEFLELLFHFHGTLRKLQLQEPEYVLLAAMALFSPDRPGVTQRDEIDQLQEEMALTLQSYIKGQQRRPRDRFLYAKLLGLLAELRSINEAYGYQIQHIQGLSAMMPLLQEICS

C=CCCC(=O)O
inactive: all assays above

Cc1onc(-c2c(Cl)cccc2Cl)c1C(=O)Cl
not listed: [10] | [11]
inactive: all other assays above

CO[Si](C)(OC)c1ccccc1
inactive: all assays above

COc1ccccc1OCC1CNC(=O)O1 (stereo not given)
not listed: [10]
inactive: all other assays above

CCCCCCCCCCCCCCCCCCO
not listed: [10] | [11]
inactive: all other assays above

COc1cc(C(=O)OC(COCCC(C)C)CN2CCOCC2)cc(OC)c1OC (stereo not given)
not listed: [10] | [11]
inactive: all other assays above

CCC(C(=O)NC(=O)NC(C)=O)c1ccccc1 (stereo not given)
inactive: all assays above

C=CC(C)(CCC=C(C)C)OC(=O)CC (stereo not given)
not listed: [10] | [11]
inactive: all other assays above

Cc1nc(C2CCCCC2)c(-c2ccc(S(N)(=O)=O)c(F)c2)o1
inactive: all assays above

Cc1cccc(C)c1NC(=O)CC12CCCN1CCC2
inactive: all assays above

CC(C)(C#N)Nc1nc(Cl)nc(NC2CC2)n1
not listed: [10] | [11]
inactive: all other assays above

CCCC[N+](C)(CCCC)CCCC
not listed: [10] | [11]
inactive: all other assays above

CC(C)(C)C(=O)c1ccccc1
not listed: [10] | [11]
inactive: all other assays above

COCCOCC(OC)OC
inactive: all assays above

NS(=O)(=O)Cc1noc2ccccc12
inactive: all assays above

CC(C#N)(CCC(=O)O)N=NC(C)(C#N)CCC(=O)O (stereo not given)
inactive: all assays above

Clc1cc(Cl)c(Cl)nc1Cl
inactive: all assays above

C=C(C)C(=O)OCC(O)CO (stereo not given)
inactive: all assays above

CC1=CCC(O)(C(C)C)CC1 (stereo not given)
not listed: [10] | [11]
inactive: all other assays above

Nc1ccncc1N
not listed: [10] | [11]
inactive: all other assays above

CC1=C(C/C=C(\C)CCC[C@H](C)CCC[C@H](C)CCCC(C)C)C(=O)c2ccccc2C1=O
inactive: all assays above

NC(=O)N[C@@H](CCC(=O)O)C(=O)O
not listed: [10] | [11]
inactive: all other assays above

O=C(CO)[C@@H](O)[C@H](O)[C@@H](O)CO
inactive: all assays above

C=CCOCC(O)CO (stereo not given)
not listed: [10] | [11]
inactive: all other assays above

CN(C)[C@@H]1C(=O)C(C(=O)NCN2CCCC2)=C(O)[C@@]2(O)C(=O)C3=C(O)c4c(O)cccc4[C@@](C)(O)C3C[C@@H]12 (stereo not given in full)
not listed: [10] | [11]
inactive: all other assays above

COc1ccnc(CS(=O)c2nc3cc(OC(F)F)ccc3[nH]2)c1OC (stereo not given)
not listed: [10] | [11]
inactive: all other assays above

CC(COc1ccccc1)NN (stereo not given)
inactive: all assays above

CC[C@H]1OC(=O)[C@H](C)[C@@H](O[C@H]2C[C@@](C)(OC)[C@@H](O)[C@H](C)O2)[C@H](C)[C@@H](O[C@@H]2O[C@H](C)C[C@H](N(C)C)[C@H]2O)[C@](C)(OC)C[C@@H](C)C(=O)[C@H](C)[C@@H](O)[C@]1(C)O
not listed: [10] | [12]
inactive: all other assays above

CCN(C=O)CC
active: [1] 50.3 µM
not listed: [10] | [11]
inactive: all other assays above

O=C(O)Cc1csc(-c2ccc(Cl)cc2)n1
not listed: [10] | [11]
inactive: all other assays above

COc1cccc(OC)c1C(=O)N[C@@H]1C(=O)N2[C@@H]1SC(C)(C)[C@@H]2C(=O)O
not listed: [10] | [11]
inactive: all other assays above

NC(=O)Cc1cccc2ccccc12
not listed: [10] | [11]
inactive: all other assays above

OCCCCCO
inactive: all assays above

CCOC(=O)OC(C)OC1=C(C(=O)Nc2ccccn2)N(C)S(=O)(=O)c2ccccc21 (stereo not given)
inactive: all assays above

O=C(O)c1cn(C2CC2)c2cc(N3CCNCC3)c(F)cc2c1=O
inactive: [1] | [2] | [3] | [5] | [6] | [9] | [12]

CCCCCC(C)N (stereo not given)
not listed: [8] | [10] | [11]
inactive: all other assays above

[O-][n+]1cccc(CO)c1
not listed: [10] | [11]
inactive: all other assays above

CCCCc1nc(Cl)c(CO)n1Cc1ccc(-c2ccccc2-c2nn[nH]n2)cc1
not listed: [4] | [10] | [11] | [12]
inactive: all other assays above

O=S(=O)(O)c1cccc2ccccc12
not listed: [7] | [8] | [12]
inactive: all other assays above

CC(=O)O[C@@]12CO[C@@H]1C[C@H](O)[C@@]1(C)C(=O)[C@H](O)C3=C(C)[C@@H](OC(=O)[C@H](O)[C@@H](NC(=O)OC(C)(C)C)c4ccccc4)C[C@@](O)([C@@H](OC(=O)c4ccccc4)[C@H]21)C3(C)C
inactive: [1] | [2] | [4] | [5] | [9]
active: [3] 0.0668 µM
